# Measurements: PMC5540273 (PLoS ONE, 2017)
# Key:
# Settings in all cases: concentration: 1 μM,replicates: in singlicate; n = 1
# [1] = tested on: T1, RSK4(Kin.Dom.1-N-terminal)
# T1 construct: gene RPS6KA6
# [2] = tested on: T2, RSK4(Kin.Dom.2-C-terminal)
# T2 construct: gene RPS6KA6
# S6K1 = tested on: S6K1
# SBK1 = tested on: SBK1
# SGK2 = tested on: SGK2
# SGK3 = tested on: SGK3
# SGK = tested on: SGK
# SIK2 = tested on: SIK2
# SIK = tested on: SIK
# SLK = tested on: SLK
# 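Also: KINOMEscan kinase panel screen.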
Structure (SMILES),%Inh [1] [%],%Inh [2] [%],%Inh (S6K1) [%],%Inh (SBK1) [%],%Inh (SGK2) [%],%Inh (SGK3) [%],%Inh (SGK) [%],%Inh (SIK2) [%],%Inh (SIK) [%],%Inh (SLK) [%]
O=C1NCCc2[nH]c(-c3ccncc3)cc21,22,25,11,44,27,36,44,34,13,22
COC(=O)c1cccc(NC(=O)NC2CCN(c3ccnc(Nc4cc(OC)c(OC)c(OC)c4)n3)C2)c1 (stereo not drawn) [GSK1379767],0,16,0,6,0,2,0,5,0,28
NC(=O)Nc1sc(-c2ccc(F)cc2)cc1C(N)=O [GW789449],76,4,3,16,10,31,1,16,21,25
O=c1[nH]cc(-c2ccc(O)cc2)c2sc(-c3ccncc3)cc12 [GSK1033723],0,15,0,9,0,2,0,0,0,1
COC(=O)Nc1nc2cc(Oc3ccc(NC(=O)Nc4cc(C(F)(F)F)ccc4Cl)cc3)ccc2[nH]1.Cl [GW697465],0,25,23,1,0,0,2,0,0,63
CN(c1ccccc1CNc1nc(Nc2ccc3c(c2)CC(=O)N3)ncc1C(F)(F)F)S(C)(=O)=O,67,2,22,3,0,32,18,40,16,94.8
Cn1ccc2ncnc(Oc3ccc(NC(=O)Nc4cccc(C(F)(F)F)c4)c(Cl)c3)c21,0,41,2,0,0,0,0,9,10,63
Cc1ccc2c(-c3ccnc(Nc4ccc(C(F)(F)F)cc4)n3)cnn2n1 [GW819776],23,0,29,8,0,0,9,2,0,21
O=C(Nc1ccccc1)c1cccc(Oc2ccc3nccn3n2)c1,5,0,0,5,18,17,0,0,0,9
Cc1ccc(CC(=O)N2CCc3cc(-c4cn(C)c5ncnc(N)c45)ccc32)cc1 [GSK2634758],0,15,5,7,0,4,0,0,32,59
C[C@@H]1CCN(C(=O)N2CCCC2)C[C@@H]1N(C)c1ncnc2[nH]ccc12,18,31,2,19,3,27,0,6,11,21
CC(=O)Nc1ccc(-c2cc3ncnc(SCC(=O)O)c3s2)cc1,13,18,0,22,0,39,0,24,6,18
CCn1c(-c2nonc2N)nc2cncc(Br)c21 [SB-738004],64,29,45,8,0,66,45,7,15,0
O=C(Nc1cccc(Oc2ccc3nccn3n2)c1)Nc1cccc(C(F)(F)F)c1,0,0,0,0,8,8,0,16,17,0
CC(C(=O)NC1CCN(c2ccnc(Nc3ccc(F)cc3)n2)C1)c1ccc(Cl)cc1 (stereo not drawn) [GSK1379713],0,0,0,7,0,0,0,0,0,17
NC(=O)c1ccc(-c2cc3ncnc(SCC(=O)O)c3s2)cc1,0,0,15,0,0,0,0,7,6,10
Nc1nccc(-c2ccc3c(N)n[nH]c3c2)n1 [GSK1034945],59,24,1,25,4,24,0,0,0,25

Structure (SMILES),%Inh [1] [%],%Inh [2] [%],%Inh (S6K1) [%],%Inh (SBK1) [%],%Inh (SGK2) [%],%Inh (SGK3) [%],%Inh (SGK) [%],%Inh (SIK2) [%],%Inh (SIK) [%],%Inh (SLK) [%]
CCN1CCN(CCCC(=O)Nc2n[nH]c3nc(-c4ccc(O)cc4)c(Br)cc23)CC1 [SB-731579],20,0,0,10,0,0,0,0,0,78
O=C(Nc1n[nH]c2cc(-c3ccco3)ccc12)C1CC1 [SB-737447],26,10,4,23,30,34,47,0,0,13
CC(=O)c1c(-c2ccncc2)[nH]c(-c2ccncc2)c1C [GW493036],0,4,6,10,11,9,0,0,0,0
O=C(NCC1CC1)c1ccc(-c2cc(C(=O)NC3CC3)ccc2F)cc1 [GW810445],0,0,0,4,0,0,7,0,2,0
Cc1ccc(C(=O)Nc2ccc(Oc3ccc4nc(NC(=O)C5CC5)cn4c3)c(F)c2)c(=O)n1-c1ccccc1,0,0,9,0,0,0,0,19,94.9,79
COc1cc(Nc2nccc(N3CCC(NC(=O)c4cccc(C#N)c4)C3)n2)cc(OC)c1OC (stereo not drawn) [GSK1379751],0,9,0,22,2,0,3,0,0,1
C[C@@H](Oc1cc(-n2cnc3cc(-c4ccncc4)ccc32)sc1C(N)=O)c1ccccc1Cl [GSK479719],25,21,11,19,5,0,0,43,11,99.4
CCNCC(Cc1ccccc1)NC(=O)c1cc(Br)c(-c2ccnc3[nH]ccc23)s1.Cl.Cl (stereo not drawn) [GSK1383280],33,18,67,70,9,82,65,0,0,0
COc1cc2ncn(-c3cc(OCC4CCCCC4)c(C(N)=O)s3)c2cc1OC [GSK204559],3,20,0,22,0,9,0,0,4,80
Cn1ccc2ncnc(Oc3ccc(NC(=O)Nc4cc(C(C)(C)C)on4)c(Cl)c3)c21,26,18,6,13,24,0,10,4,11,97.7
Cc1nnc(-c2ccc3occ(-c4ccc(S(C)=O)cc4)c3n2)o1 (stereo not drawn),0,15,0,0,0,0,0,59,4,0
Cc1ccn2nc(-c3ccc(F)cc3)c(-c3ccncc3)c2c1.Cl [GW457859],0,85,1,10,0,5,22,0,0,2
O=C(Nc1cccc(C(F)(F)F)c1)c1cccc(Oc2ccc3nccn3n2)c1,23,22,2,35,15,14,9,0,0,10
CS(=O)(=O)Nc1ccc(-c2ccnc3[nH]ccc23)cc1 [GSK993273],27,60,37,55,13,12,24,39,9,49
COc1cc2c(Nc3ccc(NC(=O)c4ccccc4)cc3)ncnc2cc1OCCCN1CCOCC1 [GSK301329],0,0,24,14,2,1,0,4,2,58
Cn1ccc2ncnc(Oc3ccc(NC(=O)Nc4cccc(C(F)(F)F)c4)c(F)c3)c21,0,2,22,0,0,2,0,3,28,54
